Compounds with a hit are over-represented: about 1.2% of the library has one in this group of screens.
Keap1 Nrf2 FP – disrupts human Keap1 binding to Nrf2 peptide; inhibition, % at 9.4 µM; AID 504523; Q14145; 0.15% of 340,000 active; Keap1 Kelch-Nrf2 peptide fluorescence polarization, 1536-well; in the data active means inhibition above about 12%; inconclusive means no clear call, values can overlap the other calls; inactive means below about 7.3%;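 further: human Keap1 Kelch domain with fluorescein labeled Nrf2 9mer peptide probe; 0% = neutral control wells and 100% = peptide positive control; higher means more block of Keap1 binding to Nrf2 peptide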
C-LANA FP – KSHV C-LANA DNA binding inhibition; 0.078% of 340,000 active; MBP-C-LANA/FAM-LBS DNA binding, fluorescence polarization; inhibition, % at 9 µM;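 active means highest replicate inhibition at or above 60% at 9 µM, even if other replicates fall short; inactive means all replicates below 60% inhibition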;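 further: 0% = neutral control wells and 100% = 4 µM acridine orange control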
E coli Lon inh – E. coli protease La inhibition | P0A9M0 | 0.42% of 360,000 active | inhibition, % at 7.94 µM | purified E. coli Lon protease, fluorescence polarization; in the data active means inhibition above about 13%, passing the limit was not always enough;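 further: 0% = enzyme with probe and DMSO and 100% = no enzyme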
GLD-1 RNA inh – GLD-1-TGE RNA interaction inhibition (C. elegans). Q17339. purified GLD-1 + fluorescein TGE RNA, fluorescence polarization. inhibition, % at 5.96 µM. 0.44% of 320,000 active. AID 2280;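 active means percent inhibition above a per-plate cutoff, the plate mean of test compounds plus 3 SD, cut at about 30% in these data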;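 further: 0% = DMSO wells with GLD-1 and probe and 100% = wells lacking GLD-1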
MEX-5 binding – C. elegans MEX-5 TCR-2 RNA binding activity | Q9XUB2 | MEX-5/FITC-TCR2 RNA binding, fluorescence polarization; hits give low values | activity score (negative = inhibition of binding), % at 10 µM | 0.38% of 300,000 active | AID 1832;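 active means inhibition past about -25% in most replicates, and total fluorescence under double the plate's negative control median, limit read from the data; inconclusive means replicates evenly split on the limit, or fluorescence at least double controls; inactive means too little inhibition in most replicates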;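 further: 0% = DMSO and -100% = 5 µM competing unlabeled TCR2 RNA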
Target sequence (Q9XUB2 whole entry, looked up): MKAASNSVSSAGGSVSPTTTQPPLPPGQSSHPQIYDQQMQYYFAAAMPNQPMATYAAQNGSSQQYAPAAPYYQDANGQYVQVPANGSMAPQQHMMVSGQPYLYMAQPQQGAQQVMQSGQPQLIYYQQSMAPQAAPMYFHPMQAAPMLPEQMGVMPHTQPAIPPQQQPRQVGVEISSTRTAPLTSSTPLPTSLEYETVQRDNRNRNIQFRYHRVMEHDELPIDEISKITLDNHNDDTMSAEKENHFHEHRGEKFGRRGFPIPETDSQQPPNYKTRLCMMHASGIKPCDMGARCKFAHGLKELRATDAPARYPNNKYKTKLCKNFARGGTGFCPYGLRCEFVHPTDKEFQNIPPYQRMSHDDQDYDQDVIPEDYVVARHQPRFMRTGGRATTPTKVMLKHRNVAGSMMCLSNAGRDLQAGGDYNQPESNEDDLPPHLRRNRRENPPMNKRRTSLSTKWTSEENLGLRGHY
BCLXL inh – blocks human Bcl-xL binding to Bim BH3 peptide; Q07817; GST-Bcl-xL / FITC-Bim BH3 peptide fluorescence polarization; inhibition, % at 10.9 µM; 0.7% of 320,000 active;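 active means inhibition above the mean of all tested compounds plus 3 SD, cutoff set per campaign, cut at about 30% in these data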;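 further: 0% = DMSO wells and 100% = unlabeled Bim-BH3 peptide competitor; inhibitors lower millipolarization by displacing the labeled peptide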
Starred values were filed as active, the others as inactive; u = inconclusive; x = not tested or not shown.

SMILES | Keap1 Nrf2 FP | C-LANA FP | E coli Lon inh | GLD-1 RNA inh | MEX-5 binding | BCLXL inh
CCOC(=O)c1ccc(NC(=O)c2ncn3c2C(=O)N[C@H](C)C3)cc1 | x | x | -2 | x | x | x
O=C(C1CCN(Cc2nc(-c3ccc(Cl)cc3)no2)CC1)N1CCOCC1 | 3 | 1 | -9 | 5 | 3 | 8
CC(=O)c1ccc(NC(=O)C2Cc3ccccc3CN2C(=O)c2ccccc2)cc1 (stereo not given) | 1 | -1 | -2 | 2 | 0 | -2
CN(CC(=O)Nc1ccccc1C(F)(F)F)C(=O)c1ccc2c(=O)n3c(nc2c1)CCC3 | -3 | -1 | -7 | 7 | x | 1
c1ccc(-c2cn3nc(-c4ccccc4)cnc3n2)cc1 | -2 | -4 | -7 | 3 | x | 3
CCC(=O)OCCNc1cc(Sc2nc3ccccc3[nH]2)c2nonc2c1[N+](=O)[O-] | -1 | -3 | 7 | 0 | x | 10
CC1=C(C#N)C(=O)N(C2CCS(=O)(=O)C2)C(=O)/C1=C\c1ccco1 (stereo not given) | x | x | x | 14 | -99* | 49*
CC1CCCCN1CCNC(=O)C1CCCN(c2ncnc3c2nc2n3CCCCC2)C1 (stereo not given) | -4 | 1 | 3 | 15 | -2 | 39*
CN(C)c1ccc(/C=C/c2nc3ccccc3c(=O)[nH]2)cc1 | -4 | 1 | -383 | -109 | -33* | -1
CCN(CC)CCNC(=O)c1ccc(NC(=O)c2ccc3c(c2)CCC3)cc1 | 1 | -1 | -5 | 14 | 0 | 48*
O=C1c2ccccc2NC(c2cn[nH]c2-c2ccc(Cl)cc2)N1O (stereo not given) | 12* | 8 | 13 | 3 | -2 | 8
N#C/C(=N\Nc1ccc(Cl)cc1)C(=O)c1ccsc1 | -1 | 7 | -1 | -1 | -38* | 6
Cc1ccc(S(=O)(=O)N2CCC(=O)N([C@H](COC(=O)Nc3ccccc3)Cc3ccccc3)CC2)cc1 | x | x | 5 | x | x | x
Clc1ccc2nc(-c3ccco3)c(Cc3ccsc3)n2c1 | x | x | -14 | x | x | x
COc1ccc(/C=c2\sc3nc(-c4ccccc4OC)nn3c2=O)c(OC)c1 | -1 | 6 | -10 | 4 | -33* | 1
CN(C)Cc1c(O)ccc2c(-c3ccccc3)cc(=O)oc12 | 2 | 2 | -1 | 0 | -2 | 6
O=C(NCCCc1ccccc1)c1cc(COc2ccc(F)cc2Cl)on1 | -5 | 0 | 3 | 14 | -2 | 35*
C/C(=C\COc1ccc2ccc(=O)oc2c1)CC[C@@H](O)C(C)(C)O | 3 | 2 | 0 | 5 | x | 160*
N=c1c(S(=O)(=O)c2ccc(Cl)cc2)cc2c(=O)n3ccccc3nc2n1C1CCCC1 | u | 1 | -6 | 1 | -35* | 2
CN1CCc2c(sc3c2C(=O)NC(c2ccco2)N3)C1 (stereo not given) | -6 | 7 | -3 | 9 | -6 | 38*
O=S(=O)(c1cccc(-c2csc(-c3cccnc3)n2)c1)N1CCOCC1 | -6 | 1 | -3 | 3 | -27* | 2
Cc1ccc(C)c2c1c1ccccc1n2C | 2 | -2 | 2 | 0 | 0 | 0
Cc1cccn2c(=O)c(/C=C(\C#N)S(=O)(=O)c3ccccc3)c(N3CCN(Cc4ccccc4)CC3)nc12 | 0 | 0 | 10 | 10 | 1 | 31*
COCCCn1c(=NC(C)=O)c(C#N)cc2c(=O)n3cccc(C)c3nc21 | x | x | -8 | 1 | -3 | 18
Cc1ccc(F)c(S(=O)(=O)NC(=O)C2(C)CCN2C(=O)C/C=C/c2ccccc2)c1 (stereo not given) | x | x | 1 | x | x | x
SMILES | Keap1 Nrf2 FP | C-LANA FP | E coli Lon inh | GLD-1 RNA inh | MEX-5 binding | BCLXL inh
CC1(C)CC(NC(=O)COc2ccc3ccc(=O)oc3c2)CC(C)(C)N1 | 1 | 0 | 3 | 6 | 3 | 4
CC(=O)c1cc(-c2ccccc2)n(CC(=O)N2CCN(C3CCCC3)CC2)c1C | -7 | 5 | 28 | 15 | -17 | 45*
N#Cc1ccc(-c2nc3ccc(Cl)cn3c2Cc2ccsc2)cc1 | x | x | 13 | x | x | x
CC1C(=O)NN=C1C(=O)N/N=C\c1ccc(O)cc1O (stereo not given) | -6 | 1 | -14 | -1 | -62* | 5
CC1=C/C(=C\C=C(C#N)C#N)N(C)c2ccccc21 | -1 | -3 | -68 | -182 | 3 | 35*
CCOC(=O)C1=C(C)OC(N)=C(C#N)C1c1ccc(O)c(OC)c1 (stereo not given) | -3 | 6 | -2 | 6 | -40* | 0
Cn1ncc2c(NNC(=O)Cc3ccccc3)ncnc21 | -2 | 0 | -12 | 1 | -35* | -1
CCc1nc2c(OCc3ccccc3)cccn2c1N(C)C(=O)c1ccc2c(c1)OCO2 | x | x | 9 | x | x | x
O=C1NC(c2ccc(Cl)c([N+](=O)[O-])c2)Nc2ccccc21 (stereo not given) | -7 | 0 | 3 | -1 | 1 | 1
C=CC1=C2C=C(C3CC3)N(C3CC3)C=C2C(=O)C(C)(OC(=O)c2ccco2)C1=O (stereo not given) | -4 | 0 | 11 | 16 | -7 | 31*
O=c1[nH]c(/C=C/c2ccccc2F)nc2ccccc12 | 3 | -1 | 3 | x | 4 | x
O=C(NC1CC1)c1cc(-c2ccco2)nc2ccccc12 | 3 | -1 | -1 | x | 0 | x
Fc1cccc(F)c1[B-](F)(F)F | -2 | 2 | 4 | x | x | x
COc1cc(NC(=O)CSc2nc3ncnc(N)c3[nH]2)c(C(=O)O)cc1OC | 3 | -1 | -4 | 2 | -31* | 1
CCCCN(C)c1c(C)nc2ccc(C(=O)Nc3ccc(OC)c(OC)c3)cn12 | x | x | 4 | x | x | x
Cc1ccc(N=Cc2sc(O)c3ccccc23)c(C)c1 | -7 | 0 | 10 | -136 | -31* | -17
COc1ccc(OC)c(C2Nc3ccccc3NC3=C2C(=O)CC(C)(C)C3)c1 (stereo not given) | 0 | 1 | -5 | 0 | 2 | 0
COc1ccc(-c2nnc(-c3cc4c(ccc5ccccc54)oc3=O)o2)cc1 | -2 | 3 | -6 | -7 | -42* | 6
Brc1ccc(NC2=Nc3ccccc3CC2)cc1 | -5 | 0 | -3 | -5 | -2 | 41*
O=C(Nc1cccc(C(F)(F)F)c1)c1csc([C@@H]2O[C@H](CO)[C@H](O)[C@H](O)[C@H]2O)n1 | x | x | -2 | x | x | x
CCc1noc(C)c1C(=O)OC(C)C(=O)Nc1cc([N+](=O)[O-])ccc1OC (stereo not given) | 3 | 3 | -6 | 10 | 0 | 2
CCc1nc2ccc(C(=O)Nc3cc(-c4ccccc4)ccc3OC)cn2c1N(C)Cc1nccs1 | x | x | 9 | x | x | x

Source: PubChem
